Assay outcomes (PubChem)
Most compounds without a hit are left out; they make up all but 1.3% or so of the library.
Vaccinia Venus: vaccinia inhibition (Venus reporter); Vaccinia virus Venus reporter expression, fluorescence; Potency, µM (series often up to 36.5 µM), inactives show at the highest dose activity change, negative = inhibition, most hits filed as inhibitors; 0.46% of 330,000 active; AID 720580; calls by dose curve; tested in A549 cells; note: % is set by controls: 0 for no effect and ±100 for the full control effect; nearly all actives have a fitted effect of over 30% in size
AMA1 RON2 block: inhibitors of Plasmodium falciparum AMA1-RON2 interaction. 0.2% of 360,000 active. AID 720542. AlphaScreen AMA1-biotinylated RON2 peptide binding. Potency, µM (doses to about 58.2 µM), inactives show top-dose activity change, negative = inhibition, hits mostly inhibitors;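 note: 0% = vehicle wells and -100% = peptide control; nearly all actives have a fitted effect of over 45% in size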
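AMA1 (3D7) with his tag at 25 nM final met compounds first, then biotinylated RON2 peptide at 25 nM; detection used donor plus acceptor beads, 10 µg/mL apiece, read by AlphaScreen after 30 min at room temperature.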
Vaccinia mCherry: inhibitors of vaccinia virus infection (mCherry reporter signal) | Vaccinia virus mCherry reporter infection, fluorescence | Potency, µM (doses to about 36.5 µM), inactives show at the top dose activity change, negative = inhibition, most hits filed as inhibitors | 0.63% of 310,000 active; calls by dose curve; tested in A549 cells; note: % is set by controls: 0 for no effect and ±100 for the full control effect; nearly all actives have a fitted effect of over 35% in size
AmpC detergent: blocks E. coli AmpC beta-lactamase in detergent assay. P00811. AmpC hydrolysis of nitrocefin, absorbance 480 nm, 0.01% Triton. Potency, µM (highest dose often 114 µM), inactives show at the top dose activity change, negative = inhibition, most hits filed as inhibitors. 0.041% of 370,000 active;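 note: 0% = no-compound wells and -100% = no-enzyme wells; nearly all actives have a fitted effect of over 25% in size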
Target sequence (P00811 whole entry, looked up): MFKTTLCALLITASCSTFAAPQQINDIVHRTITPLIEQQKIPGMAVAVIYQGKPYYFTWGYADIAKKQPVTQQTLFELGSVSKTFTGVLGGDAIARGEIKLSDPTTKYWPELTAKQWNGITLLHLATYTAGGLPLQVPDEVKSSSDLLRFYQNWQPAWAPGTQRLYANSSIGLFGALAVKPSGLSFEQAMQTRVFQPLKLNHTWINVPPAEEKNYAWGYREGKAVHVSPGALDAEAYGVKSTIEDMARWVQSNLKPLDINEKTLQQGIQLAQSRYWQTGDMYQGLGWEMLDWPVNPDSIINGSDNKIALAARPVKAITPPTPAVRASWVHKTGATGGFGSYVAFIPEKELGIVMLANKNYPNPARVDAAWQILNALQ
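AmpC (5.3 nM in the dispensed reagent) in 20 mM phosphate pH 7.0 with 0.01% (detergent screen) or 0.0001% Triton X-100 was preincubated with compounds for 15 min at room temperature. Nitrocefin was then added from an 800 uM solution, and hydrolysis was followed at 480 nm.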
AmpC no deterg: blocks E. coli AmpC beta-lactamase in detergent-free assay; AmpC nitrocefin hydrolysis, absorbance 480 nm, 0.0001% Triton; Potency, µM (top dose mostly 57.1 µM), without a hit: at the highest dose activity change, negative = inhibition, hits mostly inhibitors; 0.52% of 330,000 active; AID 485341; P00811;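 note: plate controls were no compound for no effect and no enzyme for full effect; nearly all actives have a fitted effect of over 20% in size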
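20 mM phosphate pH 7.0 + 0.01% (detergent screen) or 0.0001% Triton X-100; 5.3 nM AmpC reagent; cpd preinc 15 min RT; nitrocefin (800 uM stock) to start; A480 q20 s × 4 min; Activity was normalised to no-enzyme and no-compound control wells.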
SARS PLpro yeast: SARS-CoV PLP inhibition in yeast | S. cerevisiae expressing SARS-CoV PLpro, growth rescue | Potency, µM (titrated, usually from 32.9 µM), without a hit: at the top dose activity, positive = growth rescue, most hits filed as activators | 0.19% of 330,000 active; calls by dose curve; note: 0% is about no effect; nearly all actives have a fitted effect of over 55% in size
* = called active by the depositor; i = inactive; ? = inconclusive; nt = not tested or not shown; [ ] = remark or other dose. Unless noted, calls come from the whole dose curve; as a rule, active = well fitted curve in the direction sought with a large enough effect; inconclusive = small, poorly fitted or top-dose-only effect, or another doubt; inactive = no such curve, though single readings can be large; an effect the other way counts as inactive or inconclusive. Potency is the fitted concentration of half-maximal effect.

SMILES	Vaccinia Venus	AMA1 RON2 block	Vaccinia mCherry	AmpC detergent	AmpC no deterg	SARS PLpro yeast
Cc1cc(N2CCCC2)nc2ccc(NC(=S)NCCCN3CCC(C)CC3)cc12	?	14.3%	14.1µM*	9.1%	-8.5%	-0.4%
COc1ccc(-c2cc(C(=O)N3CCc4c(cnc(C)c4CNC(=O)c4ccsc4)C3)[nH]n2)cc1	12.4%	nt	-5.3%	nt	nt	nt
COC(=O)c1cc(OC)c(OC)cc1NCC(=O)Nc1ccc(OC)c(OC)c1	-8.3%	?	i	3.1%	-15.7%	7.9%
COc1ccc2nc(NN=C(C)c3ccccn3)cc(C)c2c1	?	?	1µM*	nt	nt	nt
O=C1C=C(O)c2ccccc2C1=O	2.0%	nt	-8.6%	nt	nt	nt
O=C(c1ccccc1)N1CCc2cc(CNS(=O)(=O)c3ccccc3Cl)ccc21	-23.8%	nt	-27.5%	5.1%	nt	nt
Cc1nc2nc(C)n(CCN3CCOCC3)c(=O)c2c(-c2cccc([N+](=O)[O-])c2)c1C(=O)CCCCCCCCCCN1CCC(c2ccccc2)(c2ccccc2)CC1	10µM*	?	?	nt	nt	nt
O=C(NCCCN1CCOCC1)/C(=C/c1ccc(-c2cccc([N+](=O)[O-])c2)o1)NC(=O)c1ccccc1	-11.1%	-14.9%	-2.1%	nt	nt	nt
COc1cc(=O)n2c(c1C(=O)N(C)Cc1nonc1C)CCN(C(=O)c1cccc(C)c1C)CC2	0.0%	nt	i	nt	nt	nt
Cc1ccc(NS(=O)(=O)c2cc3c4c(cccc4c2)C(=O)NC3=O)cc1C	10µM*	15.5%	12.6µM*	-0.4%	-35.3%	-0.9%
Cc1ncoc1C(=O)N1CCOc2ccc(CN3CCC(Oc4cccnc4)CC3)cc2C1	6.6%	nt	-1.8%	nt	nt	nt
Cc1c(C(=O)N2CC[C@@H]3CCCC[C@H]3C2)sc2ncnc(NCCc3ccccn3)c12	5.2%	nt	-5.5%	nt	nt	nt
O=C(Nc1nccs1)c1ccc(-c2ccc(F)c(Cl)c2)o1	nt	84.9%	nt	0.3%	25.1µM*	-0.6%
O=C(NCC(=O)N(c1ccc2c(c1)OCO2)C(C(=O)NC1CCCC1)c1ccncc1)c1ccco1 (stereo not given)	-3.8%	39.8µM*	-11.9%	8.2%	-26.1%	2.3%
Cc1cnc(-n2ncc(C(=O)NCCN3CCOCC3)c2C2CC2)nc1-c1cccs1	-17.2%	nt	-1.6%	nt	nt	nt
CCOc1ccc2nc(N3CCC(C(=O)NCCCN4CCOCC4)CC3)sc2c1	-4.9%	6.7%	-15.7%	-2.7%	123.3%	0.9%
CCN(CC)c1ccc(Nc2nc(-c3cccnc3)cs2)cc1	-23.5%	28.2µM*	-24.0%	10.2%	-42.9%	-3.7%
CC(C)CC1=C/C(=C/c2ccc(-c3ccccc3)o2)C(=O)O1	18.9%	-9.5%	-11.4%	?	31.6µM*	-13.9%
COc1ccccc1OCCn1cc(/C=N/NC(N)=S)c2ccccc21	1.26µM*	49.3%	?	-12.7%	-38.0%	11.5%
Oc1cc(-c2nc3ccccc3s2)cc2c1OCCN(Cc1cn[nH]c1-c1ccc(Cl)cc1)C2	-10.4%	nt	-22.2%	nt	nt	nt
CNC(=S)N/N=C/c1cn(Cc2ccc(F)cc2)c2ccccc12	?	8.8%[2.32 µM]	3.16µM*	?	-46.0%	15.8%
SCc1nc2ccccc2[nH]1	-10.7%	nt	-21.8%	nt	nt	nt
O=C(c1cc(-c2ccccc2)nc2ccccc12)N1CCCC1	-3.7%	14.3%	1.4%	-8.5%	6.1%	-2.8%
COc1ccccc1C(=O)NCC(=O)N/N=C/c1cc(Br)ccc1OCc1ccccc1	-15.2%	-4.4%	-11.7%	1.9%	25.1µM*	17.1%
O=C(c1cccc(Cn2cccn2)c1)N1CCC(n2c(C3CCCO3)nc3cc(C(F)(F)F)ccc32)CC1 (stereo not given)	8.9%	nt	-11.2%	nt	nt	nt
O=C(N/N=C/c1ccc([N+](=O)[O-])s1)c1ccncc1	11.2µM*	43.2%	?	-2.6%	-14.3%	-3.8%
Cc1ccc(S(=O)(=O)NCC(=O)OC(C(=O)c2ccccc2)c2ccccc2)cc1 (stereo not given)	nt	3.16µM*	nt	1.5%	-7.6%	-4.1%
CSc1nsc(/C=C/Nc2ccc(Cl)cc2)c1C#N	-13.1%	-1.1%	-10.0%[1.46 µM]	-4.8%	17.8µM*	-4.5%
